Reference: PubChem BioAssay (Tox21)
Results filed as inconclusive are left out. Activity calls are given as the source filed them. Unless noted, calls follow the shape of the dose curve; as a rule, active = well fitted curve in the direction sought with a large enough effect in the repeat runs; inconclusive = weak or mixed curves; inactive = no such curve, though single readings can be large; an effect the other way counts as inactive or inconclusive.

What was measured:
[1] = qHTS assay to identify small molecule antagonists of the vitamin D receptor (VDR) signaling pathway - cell viability counter screen (AID 743225); also: nearly all actives have a fitted effect of over 50% in size
Outline: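 Parallel cytotoxicity test: VDR-UAS-bla HEK 293T, 3 nM (final) 1-alpha,25-dihydroxyvitamin D3 with test compound, 16 h, 37C. Endpoint is CellTiter-Glo luminescence in the same wells.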

[2] = qHTS assay to identify small molecule agonists of the NFkB signaling pathway (AID 1159509; active = well fitted curve in the direction sought with a large enough effect in the signal ratio in the repeat runs, not every such curve was filed as active; the % refers to the signal ratio; also: series mostly up to about 61 µM)
Outline: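 After overnight attachment, reporter cells received test compounds, DMSO or positive controls and were incubated 5 hr at 37 C. FRET substrate was then added for 1.5 hr at room temperature before dual-emission fluorescence reading.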

[3] = qHTS assay to identify small molecule agonists of the NFkB signaling pathway - cell viability counter screen (AID 1159515; calls by dose curve; also: series mostly up to about 61 µM; nearly all actives have a fitted effect of over 55% in size)
Outline: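 Using the same wells as the NFkB reporter read, ME-180 NFkB-bla cells given compounds for 5 hr were assessed for viability via CellTiter-Glo, with luminescence taken after a 30 min room-temperature incubation.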

[4] = qHTS assay to identify small molecule agonists of the endoplasmic reticulum stress response signaling pathway (AID 1159516; active = well fitted activation curve with a large enough effect in the signal ratio in the repeat runs, not every such curve was filed as active; the % refers to the signal ratio)
Outline: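 An ESRE-bla HeLa cell assay: compounds were pin-transferred from DMSO onto overnight-plated cells and left 5 hr at 37 C. Substrate was then loaded for 2 hr at room temperature before reading fluorescence at 460 nm and 530 nm.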

[5] = qHTS assay to identify small molecule agonists of the endoplasmic reticulum stress response signaling pathway - cell viability counter screen (AID 1159517; calls by dose curve;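 also: HeLa cells carrying an ER stress response element beta-lactamase reporter; series mostly up to about 61 µM; nearly all actives have a fitted effect of over 50% in size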)
Outline: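 Counter-screen wells were identical to the reporter wells. Cells were plated at 1,500 per well and dosed for 5 hr, then read for luminescence 30 min after CellTiter-Glo addition.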

[6] = target: Nuclear receptor ROR-gamma (Homo sapiens) (UniProt P51449); test: qHTS assay to identify small molecule antagonists of the retinoid-related orphan receptor gamma (ROR-gamma) signaling pathway (AID 1159521; also: nearly all actives have a fitted effect of over 50% in size; also: potency is read from the fitted curve at half-maximal effect)
Outline: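 Decreased RORE-driven luciferase luminescence indicates antagonism. Tet-on RORγ CHO cells received compound, then 1 uM final doxycycline 2 h later; signal read after 16 h incubation.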

[7] = qHTS assay to identify small molecule agonists of the AP-1 signaling pathway - cell viability counter screen (AID 1159525; calls by dose curve; also: nearly all actives have a fitted effect of over 55% in size)
Outline: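 AP-1-bla ME-180 cells in Opti-MEM with 0.5% dialyzed FBS, compound exposure 5 h at 37 C in 15-point titration. Viability read in the same wells as ATP content by CellTiter-Glo luminescence, normalised to tetra-n-octylammonium bromide and DMSO controls.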

[8] = qHTS assay to identify small molecule agonists of the AP-1 signaling pathway (AID 1159526; calls by dose curve)
[9] = qHTS assay to identify small molecule agonists of the RXR signaling pathway - cell viability counter screen (AID 1159529);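 also: HEK 293T cells carrying an RXR-alpha UAS beta-lactamase reporter; series mostly up to about 77 µM; nearly all actives have a fitted effect of over 50% in size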
Outline: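 In this parallel viability measure, GeneBLAzer RXR-alpha HEK 293T cells (2% charcoal-stripped FBS) were given a 5 hr preincubation, treated with compounds 16 hr at 37 C, and read by CellTiter-Glo luminescence.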

[10] = qHTS assay to identify small molecule antagonists of the retinoid acid receptor (RAR) signaling pathway - cell viability counter screen (AID 1159551); also: nearly all actives have a fitted effect of over 35% in size; also: potency is read from the fitted curve at half-maximal effect
Outline: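 Retinol-stimulated (1 uM final) C3RL4 cells, compound 6 h, 37 C; readout CellTiter-Glo luminescence (ATP) after 30 min RT incubation.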

[11] = qHTS assay to identify small molecule antagonists of the retinoid-related orphan receptor gamma (ROR-gamma) signaling pathway - cell viability counter screen (AID 1159520); also: nearly all actives have a fitted effect of over 50% in size
Outline: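 Tet-on ROR gamma CHO cells were given compounds for 2 hr, then doxycycline hyclate at 1 uM final, and incubated 16 hr at 37 C. Viability was measured as ATP content by CellTiter-Glo luminescence.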

[12] = qHTS assay to identify small molecule antagonists of the retinoic acid receptor (RAR) signaling pathway (AID 1159552; also: nearly all actives have a fitted effect of over 50% in size; also: potency is read from the fitted curve at half-maximal effect)
Outline: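 C3RL4 RARE-luc cells, overnight plating; retinol 1 uM final added right after compound; 6 hr 37 C; luciferase read at 30 min RT.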

[13] = qHTS assay to identify small molecule agonists of the retinoic acid receptor (RAR) signaling pathway (AID 1159553); also: potency is read from the fitted curve at half-maximal effect
Outline: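 Reporter readout comes from luciferase under RARE control in C3RL4 cells; compound exposure lasts 6 hr at 37 C in 5% CO2, and luminescence is recorded following a 30 min room-temperature incubation with reagent.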

[14] = target: Retinoic acid receptor RXR-alpha (Homo sapiens) (UniProt P19793); test: qHTS assay to identify small molecule agonists of the RXR signaling pathway (AID 1159527; calls by dose curve; also: nearly all actives have a fitted effect of over 35% in size)
Outline: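 16 hr incubation of compound-treated RXR-alpha-UAS-bla HEK 293T cells (2% charcoal-stripped FBS, 37 C) preceded a 2 hr room-temperature LiveBLAzer FRET substrate step and blue/green fluorescence measurement.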

[15] = qHTS assay to identify small molecule antagonists of the estrogen related receptor (ERR) signaling pathway - cell viability counter screen (AID 1224818);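 also: series mostly up to about 46 µM; viability measured after 17.5 h of compound exposure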
Outline: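 After a 6 h pre-incubation, ERR cells were dosed by pin tool with compounds, positive/negative controls or DMSO alone. Following 17.5 h at 37 C and 30 min with CellTiter-Fluor, fluorescence was recorded.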

[16] = qHTS assay to identify small molecule antagonists of the estrogen related receptor (ERR) signaling pathway (AID 1224819)
Outline: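 Luminescence readout (One-Glo, 30 min, RT) of ERR cell line after 18 h compound exposure at 37 C; cells seeded 2,000/well, pre-incubated 6 h, compounds pinned from DMSO stocks.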

[17] = qHTS assay to identify small molecule agonists of the estrogen related receptor (ERR) signaling pathway (AID 1224820)
Outline: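 Quantitative HTS of the LOPAC library used NTP ERR reporter cells treated 18 h at 37 C. Signal is luminescence after One-Glo addition and a 30 min room-temperature incubation.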

[18] = tested on: estrogen-related receptor alpha (ERRalpha) with PGC-1alpha coactivator, human; test: qHTS assay to identify small molecule antagonists of the estrogen related receptor signaling pathway with the pleiotropic PPARgamma coactivator (PGC) (AID 1224821; calls by dose curve)
Outline: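 Quantitative HTS for antagonism: PGC/ERR cells received compounds after 6 h attachment and were incubated 18 h at 37 C, with luminescence (One-Glo) as the endpoint.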

[19] = qHTS assay to identify small molecule antagonists of the estrogen related receptor signaling pathway with the pleiotropic PPARgamma coactivator (PGC) cell viability counter screen (AID 1224822;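 also: series mostly up to about 46 µM; viability read after 17.5 h compound exposure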)
Outline: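 PGC/ERR cells were plated at 2,000 per well and allowed 6 h to settle before compound addition. Following 17.5 h at 37 C, CellTiter-Fluor reagent was added and fluorescence was read 30 min later.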

[20] = qHTS assay to identify small molecule agonists of the estrogen related receptor signaling pathway with the pleiotropic PPARgamma coactivator (PGC) (AID 1224823); also: potency is read from the fitted curve at half-maximal effect
Outline: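 Cell-based luciferase assay in the NTP-supplied PGC/ERR line, 2,000 cells/well; 18 h compound exposure at 37 C, luminescence after One-Glo.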

Measured: Potency

Chain of Retinoic acid receptor RXR-alpha (Homo sapiens) (P19793 whole entry, looked up): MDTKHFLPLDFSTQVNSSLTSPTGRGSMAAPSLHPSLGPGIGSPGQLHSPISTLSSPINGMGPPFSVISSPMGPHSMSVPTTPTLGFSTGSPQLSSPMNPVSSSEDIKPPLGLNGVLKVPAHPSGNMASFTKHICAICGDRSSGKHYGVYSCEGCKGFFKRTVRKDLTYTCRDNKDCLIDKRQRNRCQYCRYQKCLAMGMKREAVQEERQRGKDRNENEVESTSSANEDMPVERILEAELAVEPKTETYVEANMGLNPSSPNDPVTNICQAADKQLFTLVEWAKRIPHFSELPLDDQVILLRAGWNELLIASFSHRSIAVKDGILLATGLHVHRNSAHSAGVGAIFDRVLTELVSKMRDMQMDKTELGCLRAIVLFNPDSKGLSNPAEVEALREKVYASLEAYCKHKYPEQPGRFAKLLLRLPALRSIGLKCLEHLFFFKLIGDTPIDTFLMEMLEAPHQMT

Cc1ccc(S)cc1
inactive: [1] | [2] | [3] | [4] | [5] | [6] | [7] | [8] | [9] | [10]

CCc1nn(CCCN2CCN(c3cccc(Cl)c3)CC2)c(=O)n1CCOc1ccccc1
active: [6] 18.8 µM
inactive: [2] | [3] | [4] | [5] | [7] | [8] | [10]

C=CCNc1nc(NCC=C)nc(N2CCN(C(c3ccc(F)cc3)c3ccc(F)cc3)CC2)n1
inactive: [2] | [3] | [4] | [5] | [11] | [7] | [10] | [12] | [13]

CO[C@@]12[C@H](COC(N)=O)C3=C(C(=O)C(C)=C(N)C3=O)N1C[C@@H]1N[C@@H]12
active: [12] 10.6 µM
inactive: [1] | [2] | [3] | [4] | [5] | [6] | [7] | [8] | [9] | [10]

O=Cc1c(Cl)cccc1Cl
not listed: [6] | [11] | [15] | [16] | [17] | [18] | [19] | [20]
inactive: all other assays above

CCCCCCCCCCCC[N+](C)(C)CCCS(=O)(=O)[O-]
not listed: [11] | [14] | [15] | [16] | [17] | [18] | [19] | [20]
inactive: all other assays above

CCCCC(=O)O[C@]1(C(=O)CO)[C@@H](C)C[C@H]2[C@@H]3CCC4=CC(=O)C=C[C@]4(C)[C@@]3(F)[C@@H](O)C[C@@]21C
active: [6] 30.6 µM | [12] 61.1 µM
inactive: [1] | [2] | [3] | [4] | [5] | [7] | [10]

Cc1cc(OI)c(C(C)C)cc1-c1cc(C(C)C)c(OI)cc1C
inactive: [1] | [2] | [3] | [4] | [5] | [11] | [7] | [14] | [10] | [12] | [13]

OCC1CC=CCC1 (stereo not drawn)
inactive: [2] | [3] | [4] | [5] | [6] | [7] | [8] | [10] | [12]

COC(=O)c1cc(Cl)ccc1NS(=O)(=O)C(F)(F)F
inactive: [2] | [3] | [4] | [5] | [6] | [7] | [8] | [14] | [9] | [10] | [12]

COc1cc2ncnc(Nc3ccc(F)c(Cl)c3)c2cc1OCCCN1CCOCC1
active: [6] 11.9 µM
inactive: [1] | [2] | [3] | [4] | [5] | [8]

Cc1cc2nc3ccc(=[N+](C)C)cc-3sc2cc1N
active: [10] 26.6 µM | [13] 1.88 µM
inactive: [1] | [2] | [3] | [4] | [5] | [6]

CCCCCCCCCCOS(=O)(=O)O
inactive: [1] | [2] | [3] | [4] | [5] | [11] | [7] | [9] | [10] | [12] | [13]

CC(C)(C)CC(C)(C)c1ccc(OCCO)cc1
active: [6] 19.2 µM
inactive: [2] | [3] | [4] | [5] | [7] | [8] | [10] | [12] | [13]

O=C(CCC1CCN(Cc2ccccc2)CC1)c1ccc2c(c1)NCCCC2
inactive: [2] | [3] | [4] | [5] | [11] | [7] | [9] | [10] | [12] | [13]

CN(C)CCOC1=Cc2ccccc2Sc2ccc(Cl)cc21
inactive: [2] | [3] | [4] | [5] | [11] | [7] | [10] | [13]

Cc1nccn1-c1ccc(Sc2cccc(C3(C(N)=O)CCOCC3)c2)cc1
inactive: [2] | [3] | [4] | [5] | [7] | [8] | [9] | [10]
active: [6] 5.45 µM | [12] 9.69 µM

CCCCCCOC(=O)C(C)C
inactive: [1] | [2] | [3] | [4] | [5] | [6] | [7] | [8] | [9] | [10] | [13]

COC(=O)Nc1nc2ccc(C(=O)c3cccs3)cc2[nH]1
active: [20] 1.96 µM
not listed: [6] | [8] | [14]
inactive: all other assays above

O=C(NCCCN1CCOCC1)c1ccc(Cl)cc1
inactive: [1] | [2] | [3] | [4] | [5] | [7] | [8] | [9] | [10]
